# Test results published in PubChem BioAssay (Tox21).
# Results filed as inconclusive are left out. Entries that show only a call come without a potency. The source made the active and inactive calls. The call rests on the fitted dose curve; in most records, active means well fitted inhibition curve with a large enough effect in the repeat runs; inconclusive means weak or mixed curves; inactive means flat fitted curve, though single readings scatter.
# Test: qHTS assay to identify small molecule HDAC inhibitors (AID 1259364); further: nearly all actives have a fitted effect of over 45% in size; on activity change, negative = inhibition: top concentration of the series differs between compounds
# Details: HCT-116 HDAC-Glo I/II luminescence, 2 h; series mostly up to 92.4 µM
# From the text: U.S. Tox21 Program National Center for Advancing Translational Sciences [NCATS] NIH Chemical Genomics Center [NCGC] U.S. Environmental Protection Agency [EPA] National Institutes of Environmental Health Sciences [NIEHS] National Toxicology Program [NTP] U.S. Food and Drug Administration [FDA] Tox21 Assay Overview: Histone deacetylases (HDACs) are a group of epigenetic enzymes that regulate gene expression by histone deacetylation. HDACs are capable of introducing epigenetic modifications and such aberrations contribute to the onset and progression of several human diseases, thus making HDACs a popular therapeutic target. For identifying endogenous class I/II HDAC inhibitors a homogenous, luminogenic HDAC I/II cell based assay was used to measure the relative activity of class I and II HDACs from cells. Wild type HCT-116 cells were used to screen Tox21 libraries for identifying class I/II HDAC inhibitors.
# Tox21 Assay Protocol Summary: HCT-116 cells were dispensed at 1,500 per well in 5uL of culture medium into white solid bottom 1536-well plates (Greiner Bio-One, Monroe, NC) using a Multidrop Combi (Thermo Scientific, Waltham, MA) dispenser. The assay plates were incubated at 37 C and 5% CO2 for an overnight, and then 23nL of compounds dissolved in DMSO and positive control were transferred using a Pintool station (Wako, San Diego, CA). The assay plates were incubated at 37C and 5% CO2 for 2hr. After compound treatment, 4uL of HDAC-Glo reagent (Promega Corporation, Madison, WI) was added to each well of the assay plates using Flying Reagent Dispenser (FRD, Aurora Discovery, San Diego, CA) and incubated the assay plates at room temperature for 30min. The luminescence signal was quantified using a ViewLux plate reader (Perkin Elmer, Shelton, CT).
# Potency means the concentration at half of the fitted maximal effect.
SMILES,Potency,"activity change, negative = inhibition"
C[Si]1(C)O[Si](C)(C)O[Si](C)(C)O1,inactive,–
CCC(C)=O,inactive,–
N#C/C(=C1/SC[C@@H](c2ccc(Cl)cc2Cl)S1)n1ccnc1,inactive,–
C=CCCCCCCCCCCCCCCCC,–,2.22% [at 8.39 µM] (inactive)
N#C/C(=C1\SCC(c2ccccc2Cl)S1)n1ccnc1 (stereo not given),inactive,–
CO[Si](C)(OC)OC,inactive,–
C/C=C/C=C/CCCCCCCO,inactive,–
C/C(=N/NC(=O)c1ccncc1)C(=O)O,inactive,–
CCN(CC)CCNC(=O)c1ccc(NC(C)=O)cc1,inactive,–
CC(=O)CC(c1ccc([N+](=O)[O-])cc1)c1c(O)c2ccccc2oc1=O (stereo not given),inactive,–
COCCOC(=O)C1=C(C)NC(C)=C(C(=O)OC/C=C/c2ccccc2)C1c1cccc([N+](=O)[O-])c1 (stereo not given),inactive,–
CC(C)C(=O)O,inactive,–
CCCCCCCCCCOS(=O)(=O)O,inactive,–
CO[C@@]12[C@H](COC(N)=O)C3=C(C(=O)C(C)=C(N)C3=O)N1C[C@@H]1N[C@@H]12,inactive,–
ON(Cc1ccccc1)Cc1ccccc1,inactive,–
CNC(=O)N(c1ccccc1)c1ccccc1,inactive,–
OC(CCCN1CCCCC1)(c1ccccc1)c1ccccc1,inactive,–
Fc1ccccc1[C@@H](F)COC1CCC(Nc2ncnc3[nH]ncc23)CC1 (stereo not given in full),inactive,–
NC(=O)Nc1ccc(Cl)cc1,inactive,–
Cc1nc2ccccn2c(=O)c1CCN1CCC(C(=O)c2ccc(F)cc2)CC1,inactive,–

SMILES,Potency,"activity change, negative = inhibition"
CN1Cc2cc(C(=O)N3CCC(C4CCNCC4)CC3)ccc2N[C@@H](CC(=O)O)C1=O,inactive,–
CC1=CC(O)CC(C)(C)C1 (stereo not given),inactive,–
O=C(O)c1ccc(CO)o1,inactive,–
O=C(O)C(Cc1cc(I)c(O)c(I)c1)c1ccccc1 (stereo not given),inactive,–
Cc1oc(C)c(C(=O)Nc2ccccc2)c1C,27.3 µM (active),–
CCc1cccc(N(C)C(N)=Nc2cccc3ccccc23)c1,inactive,–
CC(C)C(OC(=O)c1ccccc1)C(C)(C)COC(=O)c1ccccc1 (stereo not given),inactive,–
C[C@@H]1C[C@H]2[C@@H]3CCC4=CC(=O)C=C[C@]4(C)[C@@]3(F)[C@@H](O)C[C@]2(C)[C@H]1C(=O)CO,inactive,–
C1COCO1,inactive,–
C/C=C(\C)C(=O)OCCC(C)CCC=C(C)C (stereo not given),inactive,–
OCC1CC=CCC1 (stereo not given),inactive,–
CC(C)CCCCCOC(=O)CCCCC(=O)OCCCCCC(C)C,inactive,–
CCCCC(=O)O[C@]1(C(=O)CO)[C@@H](C)C[C@H]2[C@@H]3CCC4=CC(=O)C=C[C@]4(C)[C@@]3(F)[C@@H](O)C[C@@]21C,inactive,–
CCOC(=O)N1CCC(n2c(=O)[nH]c3cc(Cl)ccc32)CC1,inactive,–
CCOC(=O)c1ccccc1C,inactive,–
CCCOC(=O)c1ccc(N)cc1,inactive,–
C=C(C)C(=O)OCCOC(=O)CC(C)=O,inactive,–
NC(=O)N(O)[C@@H]1C=C[C@H](Oc2cccc(Oc3ccc(F)cc3)c2)C1,inactive,–
CN(C(=O)C(Cl)Cl)c1ccc(OC(=O)c2ccco2)cc1,inactive,–
CCCCC(CC)COC(=O)COc1ccc(Cl)cc1C (stereo not given),inactive,–
